Laboratory results as given in PubChem BioAssay (NCI).
The panel holds about 83,000 compounds, 20% with a hit somewhere; the sample as a whole holds those more often.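 96-well plates, one dose, 48 hours. Percent growth reported; active if below 10.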 Activity calls are given as the source filed them.

test system: OVCAR-4 ovarian; assay: NCI-60 one-dose screen, 48 h (100 = growth as untreated, 0 = no growth, -100 = all killed); details: 10 µM unless noted

Compound	growth
C#C[C@]1(O)CC[C@H]2[C@@H]3CC=C4c5sc(Nc6cccc(C)n6)nc5CC[C@]4(C)[C@H]3CC[C@@]21C	56.6% (inactive)
Clc1ccc(-c2csc(N/N=C/c3nc4ccccc4n3C3CC3)n2)cc1	101% (inactive)
O=C(NNc1nc2cc(F)c(F)cc2n2cccc12)c1ccncn1	3.66% (active)
CCn1c2ccc(/C=N/NS(=O)(=O)CCN(C)C)cc2c2cc(/C=N/NS(=O)(=O)CCN(C)C)ccc21	99.8% (inactive)
COc1ccc(-c2nnc(/N=C3/C(=O)Nc4ccc(Br)cc43)o2)cc1	101% (inactive)
O=C(CCCCCCN1CC(=O)N2[C@@H](c3ccc(Cl)c(F)c3)c3[nH]c4ccccc4c3C[C@H]2C1=O)NO	84.3% (inactive)
O=C(N/N=C\c1ccc(Cl)cc1)c1ccc2nc(-c3ccc(Br)cc3)[nH]c2c1	-44.1% (active)
O=C1CSC(=O)N1Cc1cc2ccccc2nc1Cl	99.2% (inactive)
CCCCSc1nnc(-c2ccc(-c3ccc(Cl)cc3)nc2C)o1	102% (inactive)
COc1ccc(/C=N\NC(=O)c2ccc3nc(-c4ccc(Br)cc4)[nH]c3c2)cc1	12.5% (inactive)
NS(=O)(=O)c1ccc(Nc2nc(N/N=C/c3ccc([N+](=O)[O-])cc3)nc(Nc3ccccc3)n2)cc1	55.8% (inactive)
COc1cc(NC2=C(Cl)C(=O)c3nc(C)ccc3C2=O)cc(OC)c1	-93.3% (active)
Cc1ccc(/C=C/CC(=O)Nc2ccc(C(=O)Nc3ccc(F)cc3N)cc2)cn1	62.1% (inactive)
O=C(c1ccc(O)cc1)[C@@H]1[C@@H]2CCCN2[C@@]2(C(=O)N(C(=O)c3ccc(F)cc3)c3ccccc32)[C@H]1c1ccc(F)cc1	91.1% (inactive)
COc1ccc(S(=O)(=O)n2cc(C=O)c3ccccc32)c(OC)c1	80.9% (inactive)
C#C[C@]1(O)CC[C@H]2[C@@H]3CC=C4c5sc(Nc6cc(Cl)ccn6)nc5CC[C@]4(C)[C@H]3CC[C@@]21C	68.1% (inactive)
N#C/C(=C\c1ccc2ccccc2c1)C(=O)Nc1sc2c(c1C#N)CCC2	105% (inactive)
CN1CCN(Cc2ccc(NC(=O)c3cncc(C#Cc4cnc5ccc(O[C@H]6CCOC6)nn45)c3)cc2C(F)(F)F)CC1	-58.9% (active)
C/C=C/C=C1\C[C@H]2CO[C@H](O2)C1=O	101% (inactive)
O=C(NNc1nc2cc(F)cc(F)c2n2cccc12)c1ncccn1	20.9% (inactive)

Compound	growth
C#CCOc1ccc(/C=N/Nc2nc(-c3cc(Cl)ccc3Cl)cs2)cc1	52.8% (inactive)
COc1ccc(-c2nc(SCC(C)C)nc(N/N=C\c3cccc([N+](=O)[O-])c3)c2C#N)cc1	38.7% (inactive)
CNC(=O)c1cc(Oc2ccc3nc(NC(=O)c4ccc(CN5CCN(C)CC5)c(C(F)(F)F)c4)sc3c2)ccn1	52.4% (inactive)
C#C[C@]1(O)CC[C@H]2[C@@H]3CC=C4c5sc(Nc6ccc(OC)nc6)nc5CC[C@]4(C)[C@H]3CC[C@@]21C	76.1% (inactive)
O=C1Nc2ccc(Br)cc2/C1=N\c1nnc(-c2ccc(Cl)cc2)o1	86.4% (inactive)
CC(C)c1nn(-c2ccccc2)c(N2CCCCC2)c1/C=N/NC(N)=S	72.4% (inactive)
COc1cc(/C=C/C(=O)c2ccc(N3CCN(C)CC3)cc2)ccc1F	75.9% (inactive)
CC1CCN(S(=O)(=O)c2ncsc2-c2ccccc2)CC1	88.5% (inactive)
O=C1[C@@H]2Cc3c([nH]c4ccccc34)[C@H](c3c(Cl)cccc3Cl)N2C(=O)CN1C1CCN(Cc2ccccc2)CC1	-0.678% (active)
C#C[C@]1(O)CC[C@H]2[C@@H]3CC=C4c5sc(Nc6ccncc6)nc5CC[C@]4(C)[C@H]3CC[C@@]21C	59.8% (inactive)
C#CCOc1ccc(/C=N/Nc2nc(-c3cc4cc(Br)cc(Br)c4oc3=O)cs2)cc1	83.1% (inactive)
O=C1c2c(c3c4cccnc4[nH]c3c3ccc4ccccc4c23)C(=O)N1CCN1CCCCC1	95.2% (inactive)
NS(=O)(=O)Oc1ccc2nc(Nc3ccc(F)c(F)c3)ccc2c1	88.9% (inactive)
Cc1ccc(-c2csc(N/N=C/c3nc4ccccc4n3C3CC3)n2)cc1	93.1% (inactive)
O=C1c2c(c3c4cc(Br)ccc4[nH]c3c3ccc4ccccc4c23)C(=O)N1CCN1CCCCC1	95.2% (inactive)
Cc1cnc2nc(NN)[nH]n12	104% (inactive)
O=C(NCCCCCCNC(=O)c1c2c(nc3ccccc13)-c1cccnc1SC2)c1c2c(nc3ccccc13)-c1cccnc1SC2	79.6% (inactive)
COc1cc(/C=N/n2cnc3oc(-c4ccccc4)cc3c2=N)cc(CN2CCCC2)c1O	-49.7% (active)
C#C[C@]1(O)CC[C@H]2[C@@H]3CC=C4c5sc(Nc6cccc(Cl)n6)nc5CC[C@]4(C)[C@H]3CC[C@@]21C	47.8% (inactive)
